“And” between values parts separate entries of the source, which are not always exact repeats. Equal values may be shown once. This is part of a sample that, as a whole, favours compounds with a hit. Of some 83,000 tested, about 20% had one in any assay.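 Treatment: one concentration, 48 hours, 96-well format. Scoring: percent growth, with anything below 10 considered active.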 The source made the active and inactive calls.
Tests used:
Test in all cases: NCI-60 one-dose screen, 48 h (100 = growth as untreated, 0 = no growth, -100 = all killed)
Details in all cases: 10 µM unless noted
SK-MEL-2 melanoma = test system: SK-MEL-2 melanoma
EKVX NSCLC = test system: EKVX NSCLC
SN12C renal = test system: SN12C renal
UO-31 renal = test system: UO-31 renal
TK-10 renal = test system: TK-10 renal
ACHN renal = test system: ACHN renal
CAKI-1 renal = test system: CAKI-1 renal
A498 renal = test system: A498 renal
CCRF-CEM leukemia = test system: CCRF-CEM leukemia
MOLT-4 leukemia = test system: MOLT-4 leukemia
SR leukemia = test system: SR leukemia
RPMI-8226 leukemia = test system: RPMI-8226 leukemia
OVCAR-5 ovarian = test system: OVCAR-5 ovarian
OVCAR-4 ovarian = test system: OVCAR-4 ovarian
SK-OV-3 ovarian = test system: SK-OV-3 ovarian
IGROV1 ovarian = test system: IGROV1 ovarian
OVCAR-3 ovarian = test system: OVCAR-3 ovarian
HS 578T breast = test system: HS 578T breast
NCI/ADR-RES ovarian = test system: NCI/ADR-RES ovarian
OVCAR-8 ovarian = test system: OVCAR-8 ovarian

## CNc1cc(-c2cccc(OC(F)(F)F)c2)nc2ccc(N3CCCC3)cc12
SK-MEL-2 melanoma
  growth: 85.6% (inactive) and -78.5% (active) and -74.4% (active)
EKVX NSCLC
  growth: 84.1% (inactive) and 39.2% (inactive) and 11.9% (inactive)
SN12C renal
  growth: -18.5% (active) and -44.5% (active) and -23.2% (active)
UO-31 renal
  growth: 7.85% (active) and -81.2% (active) and 26.1% (inactive)
TK-10 renal
  growth: -55% (active) and -45.4% (active) and -12% (active)
ACHN renal
  growth: -99.6% (active) and -99.5% (active) and -98.9% (active)
CAKI-1 renal
  growth: 68.2% (inactive) and -88.8% (active) and -50.9% (active)
A498 renal
  growth: 77.2% (inactive) and 45.9% (inactive) and 47.7% (inactive)
CCRF-CEM leukemia
  growth: -36.5% (active) and -23.4% (active) and -0.147% (active)
MOLT-4 leukemia
  growth: -38.6% (active) and -30.7% (active) and 2.3% (active)
SR leukemia
  growth: -33.9% (active) and -44.7% (active) and -14.6% (active)
RPMI-8226 leukemia
  growth: -51.4% (active) and -43.5% (active) and -37.5% (active)
OVCAR-5 ovarian
  growth: 55.7% (inactive) and 12.4% (inactive) and 50% (inactive)
OVCAR-4 ovarian
  growth: 53.1% (inactive) and -27.1% (active) and 22% (inactive)
SK-OV-3 ovarian
  growth: 93.5% (inactive) and 55.3% (inactive) and 92.4% (inactive)
IGROV1 ovarian
  growth: 35.5% (inactive) and -14.9% (active) and 53.2% (inactive)
OVCAR-3 ovarian
  growth: 85.7% (inactive) and -90.8% (active) and 84.8% (inactive)
HS 578T breast
  growth: 88.4% (inactive) and 47.5% (inactive) and 75.7% (inactive)

## CCCCCn1sc(=O)n(Cc2ccc(CNC(=O)C(C)c3ccc(CC(C)C)cc3)cc2)c1=O (stereo not drawn)
SK-MEL-2 melanoma
  growth: 106% (inactive) and -18.6% (active)
EKVX NSCLC
  growth: 96.9% (inactive) and -65.7% (active)
SN12C renal
  growth: 95.3% (inactive) and -52.9% (active)
UO-31 renal
  growth: 85.8% (inactive) and -100% (active)
TK-10 renal
  growth: 106% (inactive) and -86.8% (active)
ACHN renal
  growth: 92.4% (inactive) and -100% (active)
CAKI-1 renal
  growth: 91.2% (inactive) and -73% (active)
A498 renal
  growth: 113% (inactive) and 40% (inactive)
CCRF-CEM leukemia
  growth: 95.8% (inactive) and 2.99% (active)
MOLT-4 leukemia
  growth: 101% (inactive) and -4.68% (active)
SR leukemia
  growth: 104% (inactive) and 1.27% (active)
RPMI-8226 leukemia
  growth: 99.7% (inactive) and -24.6% (active)
OVCAR-5 ovarian
  growth: 103% (inactive) and -53.7% (active)
OVCAR-4 ovarian
  growth: 90% (inactive) and -47.6% (active)
SK-OV-3 ovarian
  growth: 97.1% (inactive) and 70.2% (inactive)
IGROV1 ovarian
  growth: 106% (inactive) and -83.2% (active)
OVCAR-3 ovarian
  growth: 102% (inactive) and -75.4% (active)
HS 578T breast
  growth: 98.4% (inactive) and -7.35% (active)
NCI/ADR-RES ovarian
  growth: 99.8% (inactive) and -17.6% (active)

## Cc1ccc(NCSc2ccc(Cl)cc2)cc1
SK-MEL-2 melanoma
  growth: 108% (inactive) and 93.6% (inactive)
EKVX NSCLC
  growth: 92.7% (inactive) and 77.3% (inactive)
SN12C renal
  growth: 46.2% (inactive) and 42.7% (inactive)
UO-31 renal
  growth: 27% (inactive) and 14.7% (inactive)
TK-10 renal
  growth: 90.8% (inactive) and 78.2% (inactive)
ACHN renal
  growth: 88.4% (inactive) and 99.6% (inactive)
CAKI-1 renal
  growth: 59.5% (inactive)
A498 renal
  growth: 62.5% (inactive) and 66.3% (inactive)
CCRF-CEM leukemia
  growth: 17.8% (inactive)
MOLT-4 leukemia
  growth: 25.1% (inactive) and 47.8% (inactive)
SR leukemia
  growth: 62.5% (inactive) and 67.7% (inactive)
RPMI-8226 leukemia
  growth: 20.8% (inactive)
OVCAR-5 ovarian
  growth: 106% (inactive)
SK-OV-3 ovarian
  growth: 96.2% (inactive) and 97% (inactive)
IGROV1 ovarian
  growth: 103% (inactive) and 80.7% (inactive)
OVCAR-3 ovarian
  growth: 71.6% (inactive) and 78.9% (inactive)
HS 578T breast
  growth: 93.7% (inactive) and 102% (inactive)
NCI/ADR-RES ovarian
  growth: 88% (inactive) and 95.8% (inactive)

## O=C(O)CN(CCN(CC(=O)O)CC(=O)O)CCN(CC(=O)O)CC(=O)O
SK-MEL-2 melanoma
  growth: -31.4% (active) and 101% (inactive) and 93.2% (inactive)
EKVX NSCLC
  growth: -24.9% (active) and 105% (inactive) and 111% (inactive)
SN12C renal
  growth: 1.71% (active) and 99.1% (inactive) and 101% (inactive)
UO-31 renal
  growth: -3.87% (active) and 77.1% (inactive) and 99.1% (inactive)
TK-10 renal
  growth: -24.1% (active) and 110% (inactive) and 94% (inactive)
ACHN renal
  growth: 97.5% (inactive) and 104% (inactive)
A498 renal
  growth: 12.7% (inactive)
CCRF-CEM leukemia
  growth: 5.22% (active) and 97.7% (inactive) and 102% (inactive)
MOLT-4 leukemia
  growth: -17.3% (active) and 113% (inactive) and 96% (inactive)
SR leukemia
  growth: -21% (active) and 105% (inactive) and 101% (inactive)
RPMI-8226 leukemia
  growth: 14.4% (inactive) and 102% (inactive) and 101% (inactive)
OVCAR-8 ovarian
  growth: -15.6% (active) and 97.9% (inactive) and 99.4% (inactive)
OVCAR-5 ovarian
  growth: 89.8% (inactive) and 109% (inactive)
OVCAR-4 ovarian
  growth: 20.2% (inactive) and 105% (inactive) and 100% (inactive)
SK-OV-3 ovarian
  growth: 0.709% (active) and 105% (inactive) and 108% (inactive)
IGROV1 ovarian
  growth: 15% (inactive)
OVCAR-3 ovarian
  growth: -17.3% (active) and 110% (inactive) and 108% (inactive)
HS 578T breast
  growth: 7.28% (active) and 134% (inactive)
NCI/ADR-RES ovarian
  growth: -37.7% (active) and 110% (inactive) and 113% (inactive)

## CC1=C(/C=C/C(C)=C/C=C/C(C)=C/C(=O)Nc2ccc(O)cc2)C(C)(C)CCC1
SK-MEL-2 melanoma
  growth: 78.6% (inactive)
EKVX NSCLC
  growth: 64.7% (inactive)
SN12C renal
  growth: 39.2% (inactive)
UO-31 renal
  growth: -4.99% (active)
TK-10 renal
  growth: 103% (inactive)
ACHN renal
  growth: 52.2% (inactive)
CAKI-1 renal
  growth: 47% (inactive)
A498 renal
  growth: 71.4% (inactive)
CCRF-CEM leukemia
  growth: 19.5% (inactive)
SR leukemia
  growth: -4.85% (active)
OVCAR-8 ovarian
  growth: 65.9% (inactive)
OVCAR-5 ovarian
  growth: 89.9% (inactive)
SK-OV-3 ovarian
  growth: 69.3% (inactive)
OVCAR-3 ovarian
  growth: 27.8% (inactive)
HS 578T breast
  growth: 63.3% (inactive)

## Cc1ccc(S(=O)(=O)Nc2ccc3cc([N+](=O)[O-])ccc3c2[N+](=O)[O-])cc1
SK-MEL-2 melanoma
  growth: 99.7% (inactive) and 87.5% (inactive)
EKVX NSCLC
  growth: 86% (inactive) and 75.7% (inactive)
SN12C renal
  growth: 74.7% (inactive) and 91.6% (inactive)
UO-31 renal
  growth: 47.1% (inactive) and 58.1% (inactive)
TK-10 renal
  growth: 78.5% (inactive) and 101% (inactive)
ACHN renal
  growth: 71.2% (inactive) and 94.5% (inactive)
CAKI-1 renal
  growth: 57.8% (inactive) and 69.4% (inactive)
A498 renal
  growth: 69.1% (inactive) and 83% (inactive)
CCRF-CEM leukemia
  growth: 79.1% (inactive) and 39.4% (inactive)
SR leukemia
  growth: 91.8% (inactive) and 64.3% (inactive)
RPMI-8226 leukemia
  growth: 51.6% (inactive) and 38.2% (inactive)
OVCAR-8 ovarian
  growth: 81.3% (inactive) and 96.4% (inactive)
OVCAR-5 ovarian
  growth: 96.9% (inactive) and 106% (inactive)
OVCAR-4 ovarian
  growth: 81.4% (inactive) and 106% (inactive)
SK-OV-3 ovarian
  growth: 78% (inactive) and 103% (inactive)
IGROV1 ovarian
  growth: 75.1% (inactive) and 88.1% (inactive)
OVCAR-3 ovarian
  growth: 46% (inactive) and 98.9% (inactive)
HS 578T breast
  growth: 77.3% (inactive) and 94.7% (inactive)
NCI/ADR-RES ovarian
  growth: 79.5% (inactive) and 105% (inactive)

Reference: PubChem BioAssay (NCI)
